hNpr1 antagonist = antagonists of human natriuretic peptide receptor Npr1; Potency, µM (titrated, usually from 46.3 µM), actives largely listed as inhibitors; HEK293 hNpr1 GloSensor cGMP, ANP-stimulated luminescence; 1.6% of 76,000 active; P16066; calls by dose curve; further: nearly all actives have a fitted effect of over 60% in size
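Compound pre-incubated 30 min at room temperature on GloSensor-loaded HEK293 cells stably carrying hNpr1 and the pGS-40F cGMP biosensor. Stimulation uses hNppA at 0.1 nM final; luminescence is taken at baseline and 20 min post-agonist.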
3T3 cytotox = cytotoxic compounds in NIH 3T3 cells; NIH 3T3 viability, CellTiter-Glo ATP luminescence, 48-72 h; Potency, µM (doses to about 96.7 µM), actives largely listed as inhibitors; 4.3% of 94,000 active; further: nearly all actives have a fitted effect of over 55% in size
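Luminescent ATP readout (CellTiter-Glo, 10 min RT) after 48 or 72 hr compound exposure of NIH 3T3 cells seeded at 400 cells/well in 1536-well format; quantitative HTS.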
HEK293 tox = kills HEK 293 cells; HEK 293 viability, ATP luminescence (CellTiter-Glo), 48-72 h; Potency, µM (series often up to 115 µM), hits mostly inhibitors; 6.6% of 94,000 active; AID 1345083; further: nearly all actives have a fitted effect of over 60% in size
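CellTiter-Glo luminescence (cellular ATP) was read after 48 or 72 hr of compound exposure at 37 degree Celsius. Cells were HEK 293 plated at 250 cells/well.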
FLuc inh = blocks purified firefly luciferase enzyme activity; purified P. pyralis luciferase, luminescence, biochemical; Potency, µM (top dose mostly 115 µM), actives largely listed as inhibitors; 2.5% of 76,000 active; AID 1347043; further: nearly all actives have a fitted effect of over 65% in size
Target sequence (P08659 whole entry, looked up): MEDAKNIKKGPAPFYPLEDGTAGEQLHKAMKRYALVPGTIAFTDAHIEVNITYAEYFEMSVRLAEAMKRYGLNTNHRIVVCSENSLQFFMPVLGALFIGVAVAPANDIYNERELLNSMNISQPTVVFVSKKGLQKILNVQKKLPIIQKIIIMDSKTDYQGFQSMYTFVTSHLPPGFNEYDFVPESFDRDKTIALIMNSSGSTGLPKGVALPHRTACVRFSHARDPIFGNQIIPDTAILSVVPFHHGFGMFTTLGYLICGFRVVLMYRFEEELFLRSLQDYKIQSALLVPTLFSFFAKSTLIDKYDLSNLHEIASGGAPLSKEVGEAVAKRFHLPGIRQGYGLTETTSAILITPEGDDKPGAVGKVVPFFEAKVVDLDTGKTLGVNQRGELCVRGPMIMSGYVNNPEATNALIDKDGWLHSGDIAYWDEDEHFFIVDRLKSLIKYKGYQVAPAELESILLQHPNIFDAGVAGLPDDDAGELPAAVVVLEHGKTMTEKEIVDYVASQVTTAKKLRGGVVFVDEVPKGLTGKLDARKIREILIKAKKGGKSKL
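Biochemical qHTS: compound (6-point titration) added to 10uM D-luciferin plus 10uM ATP in Tris acetate pH 7.5 buffer with Mg, Tween-20 and BSA, then purified enzyme at 10nM; light output imaged.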
Large screens that a line does not name were inactive; ! = a repeat was not active. Compounds with a hit are over-represented: about 11% of the library has one in this group of screens. Unless noted, the call rests on the fitted dose curve; in most records, active means well fitted curve in the direction sought with a large enough effect; inconclusive means small, poorly fitted or top-dose-only effect, or another doubt; inactive means no such curve, though single readings can be large; an effect the other way counts as inactive or inconclusive.

CC1=C[C@@H](CN2CCN(c3cnccn3)CC2)[C@H](C(C)C)C[C@H]1Cc1nnc(-c2cccnc2)o1	hNpr1 antagonist inconclusive, 3T3 cytotox inconclusive, HEK293 tox 35.5µM
COCCN[C@H]1C[C@@H]2c3[nH]c4ccccc4c3C[C@@H](C(=O)OC)N2[C@H](c2ccccc2)C1	3T3 cytotox 35µM, HEK293 tox 40µM
C[S+](=O)([O-])N1CCc2nc(C3CC3)nc(-c3ccc(Cl)cc3)c2C1	3T3 cytotox 32µM, HEK293 tox inconclusive (no result: hNpr1 antagonist, FLuc inh)
Fc1ccc(-c2nnc3ccc(Nc4ccc(N5CCOCC5)cc4)nn23)nc1	3T3 cytotox inconclusive, HEK293 tox inconclusive
O=C(NCCCc1ccccc1)C1CCCCN1Cc1ccc(-c2ccsc2)cc1 (stereo not given)	3T3 cytotox 35µM, HEK293 tox inconclusive (no result: hNpr1 antagonist, FLuc inh)
CC1=C[C@@H](CN2CCN(c3ccccn3)CC2)[C@H](C(C)C)C[C@H]1Cc1nnc(C)o1	3T3 cytotox inconclusive, HEK293 tox inconclusive
COc1ccc(-c2ccc(C(=O)NCc3ccccc3)cc2)nn1	none (no result: hNpr1 antagonist, FLuc inh)
O=C(Cc1ccc(F)cc1)N1CCc2nc(C3CC3)nc(-c3ccc(O)cc3)c2CC1	HEK293 tox inconclusive (no result: hNpr1 antagonist, FLuc inh)
COc1ccc(F)cc1-c1ccc(CN2CCC(NC(=O)Nc3ccc(C)c(F)c3)C2)cc1 (stereo not given)	3T3 cytotox 16µM, HEK293 tox 25µM (no result: hNpr1 antagonist, FLuc inh)
O=C(NCc1cccc(F)c1)C1CCCN1Cc1ccc(-c2cncnc2)cc1 (stereo not given)	HEK293 tox inconclusive (no result: hNpr1 antagonist, FLuc inh)
C[S+](=O)([O-])NC1CC2(CCN(C(=O)Cc3c[nH]c4ccccc34)CC2)c2ccccc21 (stereo not given)	none (no result: hNpr1 antagonist, FLuc inh)
O=C(NCC1CC1)C1CCc2nnc(-c3ccccn3)n21 (stereo not given)	none (no result: hNpr1 antagonist, FLuc inh)
COc1ccccc1-c1cccc(CN2CCC(NC(=O)Nc3ccccc3)CC2)c1	3T3 cytotox 17.8µM, HEK293 tox 22.4µM (no result: hNpr1 antagonist, FLuc inh)
CCN1c2cc(C(=O)NCc3cc(F)ccc3F)ccc2C(=O)N2CCCCC21 (stereo not given)	3T3 cytotox inconclusive, HEK293 tox inconclusive
O=C(C1CC1)N1CC2(CCCN2C2COC2)Cc2ccccc21 (stereo not given)	none (no result: hNpr1 antagonist, FLuc inh)
CCc1cccc2c(C(CC(=O)NCCc3ccc(OC)c(OC)c3)c3cccc(OC)c3)c[nH]c12 (stereo not given)	3T3 cytotox inconclusive, HEK293 tox 25µM
CC(=O)Nc1cccc2ccc(OCc3nnc(C(=O)N4CCC[C@@H]4c4ccc(Br)cc4)n3Cc3ccccc3)cc12	3T3 cytotox inconclusive, HEK293 tox inconclusive
CC(=O)N1CCN(C[C@@H]2C=C(C)[C@H](Cc3nnc(-c4cncn4C)o3)C[C@H]2C(C)C)CC1	3T3 cytotox inconclusive, HEK293 tox inconclusive
COc1ccc(CNC(=O)C[C@@H]2CCNC[C@@H]2Cc2cc(CSc3ccccc3)on2)cc1	3T3 cytotox inconclusive, HEK293 tox 50µM
c1cncc(-c2cc3c(cn2)CN(Cc2ccncc2)CCN3)c1	HEK293 tox inconclusive
O=C(NC1CCCN(c2cc(-c3ccc(F)cc3)[nH]n2)C1)c1ccc(F)c(F)c1 (stereo not given)	3T3 cytotox inconclusive, HEK293 tox 45µM
Cc1nn(-c2ccccc2)c2c1C(C1CC1)N(C1CCN(C(=O)NC(C)C)C1)C2=O (stereo not given)	none (no result: hNpr1 antagonist, FLuc inh)
CN(C(=O)c1ccc2nc(-c3ccc(F)cc3)cn2c1)C1CCOCC1	HEK293 tox inconclusive, FLuc inh 32µM
CN1C[C@H](C(=O)Nc2cccc(F)c2)C[C@H]1c1cccc(C(F)(F)F)c1	3T3 cytotox 50.1µM, HEK293 tox 63.1µM
COc1ncc(-c2nccc3c(=O)cc(N(C)c4ccccc4)oc23)cn1	3T3 cytotox 31.6µM
O=C(NC1CCCCC1)[C@H]1O[C@H](CCN2CCN(c3ccccn3)CC2)CC[C@@H]1O	none
O=S(=O)(c1cccc2nsnc12)N1CCCC(c2nc(CCOCC3CC3)no2)C1 (stereo not given)	none (no result: hNpr1 antagonist, FLuc inh)
Cc1cc(CNC(=O)c2ccncc2)c2[nH]c(-c3ccccc3)c(C)c2c1	hNpr1 antagonist 11µM, 3T3 cytotox 32µM, HEK293 tox 14µM, FLuc inh inconclusive
CCCCCNC(=O)c1noc(-c2ccccc2F)n1	3T3 cytotox inconclusive, HEK293 tox inconclusive, FLuc inh inconclusive
O=C(Nc1cccc(F)c1)C1CCCN(Cc2cccc(-c3cccs3)c2)C1 (stereo not given)	3T3 cytotox inconclusive, HEK293 tox 32µM (no result: hNpr1 antagonist, FLuc inh)
O=C(COc1ccccc1)N1CCCN(c2cc(-c3ccc(Cl)cc3)[nH]n2)CC1	3T3 cytotox inconclusive, HEK293 tox inconclusive
CCC(=O)N1Cc2ccccc2CC2(CCN(CC3CCNC3)CC2)C1 (stereo not given)	none (no result: hNpr1 antagonist, FLuc inh)
O=C(Nc1cccc(F)c1)C1CCCN(Cc2cccc(-c3ccc(F)cc3F)c2)C1 (stereo not given)	3T3 cytotox 45µM, HEK293 tox 20µM (no result: hNpr1 antagonist, FLuc inh)
COCCN[C@@H]1C[C@@H]2c3[nH]c4ccccc4c3C[C@@H](C(=O)OC)N2[C@H](c2cccc(OC)c2)C1	hNpr1 antagonist inconclusive, 3T3 cytotox inconclusive, HEK293 tox 22µM
OC1CN(Cc2ccccc2)CCN(Cc2cn[nH]c2-c2ccc(Cl)cc2)C1 (stereo not given)	3T3 cytotox inconclusive, HEK293 tox inconclusive
COc1ccc(C2(C(=O)NC3CCCc4c3[nH]c3c(Cl)cccc43)CCOCC2)cc1 (stereo not given)	hNpr1 antagonist inconclusive, 3T3 cytotox 22µM, HEK293 tox 45µM
COc1ccccc1C(=O)N1CCC(CCOc2ccc(C)cc2)C1 (stereo not given)	hNpr1 antagonist inconclusive, 3T3 cytotox inconclusive, HEK293 tox 40µM
O=C(Cc1ccccc1)Nc1ccc([C@@H](O)[C@H]2COCC(=O)N2Cc2ccc(C(F)(F)F)cc2)cc1	3T3 cytotox 79µM, HEK293 tox inconclusive
O=C(c1ccc(Cl)nc1)N1CCC2(CC1)CC(c1cccc(C(F)(F)F)c1)=NO2	3T3 cytotox inconclusive, HEK293 tox 35µM! (no result: hNpr1 antagonist, FLuc inh)
O=C(N[C@H]1CCN2C(=O)c3cc(-c4ccccc4)ccc3NC(=O)[C@H]12)c1cccs1	none
CC(C)C[C@@H]1N[C@H](C(=O)N2CCOCC2)Cc2c[nH]c3cccc1c23	none
Cc1ccc(S(=O)(=O)N2CCCC(Cn3cnc4cccnc43)C2)cc1F (stereo not given)	none
O=[S+]([O-])(NCC1CN(Cc2ccc3[nH]ccc3c2)CC12CN(c1ccccc1)C2)c1ccccc1 (stereo not given)	3T3 cytotox 22µM, HEK293 tox 22µM
COc1ccc(-c2cnc3[nH]cc(CC(=O)N4CCC(OC)CC4)c3c2)cc1	3T3 cytotox inconclusive, HEK293 tox inconclusive, FLuc inh 22.4µM
COCCNC(=O)[C@@H]1CCC[C@@H](NCc2cccnc2)CN(C)C(=O)C1	none
CN(Cc1ccccc1)Cc1cc(C[C@@H]2C[C@H](NC(=O)C3CCC3)C2(C)C)no1	hNpr1 antagonist inconclusive, 3T3 cytotox inconclusive, HEK293 tox 35µM
O=C(C1CN(c2ccc(Cl)cc2)C(=O)N1)N1CCN(Cc2ccccc2)CC1 (stereo not given)	3T3 cytotox inconclusive, HEK293 tox 25µM
CCN1c2cc(C(=O)N3CCN(c4cccc(C)c4)CC3)ccc2C(=O)N2CCCCC21 (stereo not given)	3T3 cytotox inconclusive, HEK293 tox inconclusive
Cc1noc2c(-c3ccc(CO)cc3)cc(-c3cccs3)nc12	3T3 cytotox 22.4µM, HEK293 tox 39.8µM
O=C1OC[C@@H]2CCN(Cc3ccc(Cl)cc3)Cc3ccc(F)cc3N12	3T3 cytotox inconclusive, HEK293 tox inconclusive
CCCCN1C(=O)NC(c2ccc(OCC)cc2)C2=C1COC2=O (stereo not given)	none

Assay outcomes as filed in PubChem.
